Laboratory results: PubChem BioAssay (Tox21)
Results filed as inconclusive are left out. Active and inactive are the calls of the source. Unless noted, calls come from the whole dose curve.

What was measured:
[1] = target: Estrogen receptor (Homo sapiens) (UniProt P03372); test: qHTS assay to identify small molecule agonists of the estrogen receptor alpha (ER-alpha) signaling pathway in the presence of an antagonist (AID 1259383); conditions: VM7Luc4E2 cells, ERE-luciferase, +ICI-182,780, 22 h; series mostly up to 92.4 µM; note: top concentration of the series differs between compounds; nearly all actives have a fitted effect of over 15% in size
Outline: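 Cells are hormone-deprived for 5 days (charcoal-stripped FBS, no phenol red), plated for 24hr, spiked with 10.0nM ICI-182,780, then dosed at 15 concentrations. After 22hr at 37C, ONE-Glo luminescence reports ERE-luciferase activity.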

[2] = qHTS assay to identify small molecule agonists or antagonists of the thyroid stimulating hormone receptor (TSHR) signaling pathway - wild type cell line counter screen (AID 1259384); conditions: HEK293 wild type, cAMP HTRF counter-screen, active compounds read high; series mostly up to 92.4 µM
Outline: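 Counter screen in untransfected Hek293: compounds (15-point titration, triplicate) plus phosphodiesterase inhibitor Ro20-1724 added after 18 h plating; 30 min RT. Intracellular cAMP via competitive d2/cryptate immunoassay, 1 h incubation.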

[3] = target: Thyrotropin receptor (Homo sapiens) (UniProt P16473); test: qHTS assay to identify small molecule antagonists of the thyroid stimulating hormone receptor (TSHR) signaling pathway (AID 1259385); conditions: TSHR-HEK293 cAMP HTRF, TSH-stimulated antagonist mode; series mostly up to 92.4 µM; note: nearly all actives have a fitted effect of over 20% in size
Outline: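 Antagonist mode: compound-treated TSHR-expressing HEK293 cells were stimulated with 1.5 ng/mL TSH (final) in presence of Ro20-1724 for 30 min at RT. HTRF cAMP detection after 1 h; each compound tested at 15 concentrations, triplicate.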

[4] = qHTS assay to identify small molecule agonists of the estrogen receptor alpha (ER-alpha) signaling pathway in the presence of an antagonist - cell viability counter screen (AID 1259386; active = well fitted curve in the direction sought with a large enough effect in the repeat runs; an effect the other way counts as inactive or inconclusive;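 note: cells exposed to compounds for 22 h at 37 °C before the viability read; nearly all actives have a fitted effect of over 30% in size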); conditions: VM7Luc4E2 viability, CellTiter-Fluor fluorescence, 22 h; series mostly up to 92.4 µM
Outline: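 Cells are starved of estrogens for 5 days in charcoal-stripped serum, seeded for 24hr and co-treated with ICI-182,780 (10.0nM final) and test compounds. After 22hr at 37C, viability is read as CellTiter-Fluor fluorescence.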

[5] = target: Progesterone receptor (Homo sapiens) (UniProt P06401); test: qHTS assay to identify small molecule agonists of the progesterone receptor (PR) signaling pathway (AID 1346784); conditions: PR-UAS-bla HEK293T, beta-lactamase FRET ratio, 16 h; series mostly up to 92.4 µM; note: nearly all actives have a fitted effect of over 30% in size
Outline: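 HEK 293T PR-UAS-bla reporter cells, 2% charcoal-stripped FBS; 6 hr settle at 37C/5% CO2, compound (DMSO) 16 hr, LiveBLAzer B/G FRET substrate 2 hr RT, fluorescence intensity read.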

[6] = target: Progesterone receptor (Homo sapiens) (UniProt P06401); test: qHTS assay to identify small molecule antagonists of the progesterone receptor (PR) signaling pathway (AID 1346795; active = well fitted inhibition curve with a large enough effect in the signal ratio in the repeat runs, not every such curve was filed as active; the % refers to the signal ratio); conditions: PR-UAS-bla HEK293T, beta-lactamase FRET ratio, 16 h; series mostly up to 92.4 µM
Outline: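 Beta-lactamase reporter, HEK293T PR-UAS-bla line; 2% charcoal-stripped FBS; 6 hr pre-incubation, 37C/5% CO2. Compound + R5020 1 nM final, 16 hr. LiveBLAzer B/G FRET substrate, 2 hr RT; fluorescence intensity read.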

[7] = qHTS assay to identify small molecule antagonists of the progesterone receptor (PR) signaling pathway - cell viability counter screen (AID 1346798; active = well fitted curve in the direction sought with a large enough effect in the repeat runs; an effect the other way counts as inactive or inconclusive; note: nearly all actives have a fitted effect of over 50% in size); conditions: PR-UAS-bla HEK293T viability, CellTiter-Glo luminescence, 16 h; series mostly up to 92.4 µM
Outline: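 Luminescence readout (CellTiter-Glo, 30 min, RT) of viability in PR-UAS-bla HEK293T cells exposed to compound and R5020 agonist for 16 hr at 37C, 5% CO2; run in the same wells as the beta-lactamase reporter read.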

[8] = qHTS assay to identify small molecule agonists of the progesterone receptor (PR) signaling pathway - cell viability counter screen (AID 1346799); conditions: PR-UAS-bla HEK293T viability, CellTiter-Glo luminescence, 16 h; series mostly up to 92.4 µM; note: nearly all actives have a fitted effect of over 45% in size
Outline: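 HEK293T PR-UAS-bla, 3,000 cells/well, 2% charcoal-stripped FBS; 6 h settle, compound 16 h at 37C/5% CO2; LiveBLAzer 2 h RT, then CellTiter-Glo 30 min RT, luminescence read.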

[9] = qHTS assay to identify small molecule antagonists of the TGF-beta/Smad signaling pathway - cell viability counter screen (AID 1346824; active = well fitted curve in the direction sought with a large enough effect in the repeat runs; an effect the other way counts as inactive or inconclusive; note: nearly all actives have a fitted effect of over 50% in size); conditions: SBE-bla HEK293T viability, CellTiter-Glo luminescence; series mostly up to 76.8 µM
Outline: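 Cytotoxicity counter-screen run in the same wells as the beta-lactamase Smad reporter read: CellTiter-Glo luminescence after 30 min at room temperature. HEK 293T SBE-bla cells had 5 hr compound exposure at 37 C with TGF-beta1 (0.25 ng/mL stock).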

[10] = qHTS assay to identify small molecule agonists of the TGF-beta/Smad signaling pathway - cell viability counter screen (AID 1346829; active = well fitted curve in the direction sought with a large enough effect in the repeat runs; an effect the other way counts as inactive or inconclusive; note: top concentration of the series differs between compounds; nearly all actives have a fitted effect of over 45% in size); conditions: SBE-bla HEK293T viability, CellTiter-Glo luminescence, 5 h; series mostly up to 76.8 µM
Outline: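 Here the cytotoxicity of library compounds is measured in SBE-bla HEK 293T cells treated for 5 hr, using CellTiter-Glo added to wells already read for the beta-lactamase reporter.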
% is set by controls: 0 for no effect and ±100 for the full control effect.

Sequence of Estrogen receptor (Homo sapiens) (P03372 whole entry, looked up): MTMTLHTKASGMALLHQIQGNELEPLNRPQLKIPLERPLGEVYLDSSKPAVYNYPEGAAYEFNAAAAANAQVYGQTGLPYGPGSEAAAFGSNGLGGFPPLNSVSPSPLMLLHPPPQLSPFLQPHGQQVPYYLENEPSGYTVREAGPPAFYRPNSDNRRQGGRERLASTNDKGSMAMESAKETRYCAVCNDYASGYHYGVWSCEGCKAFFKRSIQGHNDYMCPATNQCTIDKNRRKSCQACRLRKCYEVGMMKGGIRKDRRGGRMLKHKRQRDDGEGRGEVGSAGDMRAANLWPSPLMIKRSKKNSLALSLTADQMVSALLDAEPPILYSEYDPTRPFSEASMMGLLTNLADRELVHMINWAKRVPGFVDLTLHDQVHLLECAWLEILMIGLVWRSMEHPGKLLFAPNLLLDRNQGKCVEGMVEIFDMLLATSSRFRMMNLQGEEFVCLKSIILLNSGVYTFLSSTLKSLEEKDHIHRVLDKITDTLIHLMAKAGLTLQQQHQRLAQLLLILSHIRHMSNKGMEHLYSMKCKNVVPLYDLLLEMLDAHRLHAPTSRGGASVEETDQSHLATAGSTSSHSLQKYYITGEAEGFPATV
Sequence of Progesterone receptor (Homo sapiens) (P06401 whole entry, looked up): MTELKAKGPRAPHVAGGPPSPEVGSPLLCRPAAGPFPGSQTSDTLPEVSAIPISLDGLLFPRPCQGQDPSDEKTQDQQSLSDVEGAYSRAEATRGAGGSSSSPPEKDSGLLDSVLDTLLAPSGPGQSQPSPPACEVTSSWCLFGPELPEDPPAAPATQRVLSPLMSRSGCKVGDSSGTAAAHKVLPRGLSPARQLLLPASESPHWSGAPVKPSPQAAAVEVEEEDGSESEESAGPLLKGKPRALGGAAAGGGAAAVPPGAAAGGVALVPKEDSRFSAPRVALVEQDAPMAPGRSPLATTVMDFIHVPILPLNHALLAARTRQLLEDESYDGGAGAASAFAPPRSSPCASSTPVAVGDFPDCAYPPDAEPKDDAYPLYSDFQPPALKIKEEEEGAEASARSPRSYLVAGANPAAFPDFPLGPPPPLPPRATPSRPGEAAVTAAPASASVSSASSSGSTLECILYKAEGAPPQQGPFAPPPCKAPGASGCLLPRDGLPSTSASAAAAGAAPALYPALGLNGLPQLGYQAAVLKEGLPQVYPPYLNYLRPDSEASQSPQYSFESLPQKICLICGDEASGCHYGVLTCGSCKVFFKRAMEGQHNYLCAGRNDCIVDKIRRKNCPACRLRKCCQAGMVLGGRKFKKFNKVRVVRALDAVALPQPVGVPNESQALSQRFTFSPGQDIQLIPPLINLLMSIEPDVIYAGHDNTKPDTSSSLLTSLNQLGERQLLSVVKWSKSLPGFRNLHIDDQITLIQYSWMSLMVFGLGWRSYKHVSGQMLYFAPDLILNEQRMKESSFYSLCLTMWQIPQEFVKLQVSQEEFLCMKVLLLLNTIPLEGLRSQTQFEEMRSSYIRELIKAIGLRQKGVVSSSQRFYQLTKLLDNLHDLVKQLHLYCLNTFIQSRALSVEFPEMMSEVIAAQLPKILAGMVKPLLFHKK
Sequence of Thyrotropin receptor (Homo sapiens) (P16473 whole entry, looked up): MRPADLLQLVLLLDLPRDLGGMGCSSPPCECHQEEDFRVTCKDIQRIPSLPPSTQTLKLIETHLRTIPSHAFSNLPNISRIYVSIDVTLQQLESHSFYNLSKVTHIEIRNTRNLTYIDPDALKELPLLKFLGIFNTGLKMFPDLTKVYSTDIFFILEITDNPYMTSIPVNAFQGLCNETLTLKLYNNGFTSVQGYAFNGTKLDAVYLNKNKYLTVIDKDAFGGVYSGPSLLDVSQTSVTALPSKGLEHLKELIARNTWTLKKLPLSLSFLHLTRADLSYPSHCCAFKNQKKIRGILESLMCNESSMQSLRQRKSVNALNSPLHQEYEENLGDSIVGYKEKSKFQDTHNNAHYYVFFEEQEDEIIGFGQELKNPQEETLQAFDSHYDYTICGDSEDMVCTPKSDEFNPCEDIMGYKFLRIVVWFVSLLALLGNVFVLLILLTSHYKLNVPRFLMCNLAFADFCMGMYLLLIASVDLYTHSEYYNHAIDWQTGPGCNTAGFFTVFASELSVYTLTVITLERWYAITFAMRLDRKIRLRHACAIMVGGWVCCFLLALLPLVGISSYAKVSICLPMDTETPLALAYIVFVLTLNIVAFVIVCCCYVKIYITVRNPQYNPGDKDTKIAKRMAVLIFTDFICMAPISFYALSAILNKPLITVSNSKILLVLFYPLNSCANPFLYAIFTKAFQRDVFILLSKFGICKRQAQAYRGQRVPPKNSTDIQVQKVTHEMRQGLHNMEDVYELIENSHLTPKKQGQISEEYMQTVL

OC1OCCOC1O (stereo not given)
inactive: Potency [1] | outcome [2] | outcome [3] | outcome [4] | Potency [5] | Potency [6] | outcome [7] | outcome [8] | outcome [9] | outcome [10]

Cc1cc(-c2ccccc2)nnc1NCCN1CCOCC1
inactive: Potency [1] | outcome [2] | outcome [3] | outcome [4] | Potency [5] | Potency [6] | outcome [7] | outcome [8] | outcome [9] | outcome [10]

CCC(C)C(=O)OCCc1ccccc1 (stereo not given)
inactive: Potency [1] | outcome [2] | outcome [3] | outcome [4] | Potency [5] | Potency [6] | outcome [7] | outcome [8] | outcome [9] | outcome [10]

CC1(C)Oc2ccc(C#N)cc2[C@@H](N2CCCC2=O)[C@@H]1O
inactive: Potency [1] | outcome [2] | outcome [3] | outcome [4] | Potency [5] | Potency [6] | outcome [7] | outcome [8] | outcome [9] | outcome [10]

CC/C=C\CCOC(=O)c1ccccc1O
inactive: Potency [1] | outcome [2] | outcome [3] | outcome [4] | Potency [5] | Potency [6] | outcome [7] | outcome [8] | outcome [9] | outcome [10]

O=C(CN1CCNCC1)NC1CCCCC1
inactive: Potency [1] | outcome [2] | outcome [3] | outcome [4] | Potency [5] | Potency [6] | outcome [7] | outcome [8] | outcome [9] | outcome [10]

CC1CC(=O)CC(C)(C)C1 (stereo not given)
inactive: Potency [1] | outcome [2] | outcome [3] | outcome [4] | Potency [5] | Potency [6] | outcome [7] | outcome [8] | outcome [9] | outcome [10]

Cc1cc(C)c(C(=O)O)c(C)c1
inactive: Potency [1] | outcome [2] | outcome [3] | outcome [4] | Potency [5] | Potency [6] | outcome [7] | outcome [8] | outcome [9] | outcome [10]

NCC1(Cc2noc(=O)[nH]2)CCCCC1
inactive: Potency [1] | outcome [2] | outcome [3] | outcome [4] | Potency [5] | Potency [6] | outcome [7] | outcome [8] | outcome [9] | outcome [10]

CCCC(=O)Nc1ccc(OCC(O)CNC(C)C)c(C(C)=O)c1 (stereo not given)
inactive: Potency [1] | outcome [2] | outcome [3] | outcome [4] | Potency [5] | Potency [6] | outcome [7] | outcome [8] | outcome [9] | outcome [10]

CC(CO)(CO)CO
inactive: Potency [1] | outcome [2] | outcome [3] | outcome [4] | Potency [5] | Potency [6] | outcome [7] | outcome [8] | outcome [9] | outcome [10]

COC(=O)c1cc(Cl)cc(Cl)c1
inactive: Potency [1] | outcome [2] | outcome [3] | outcome [4] | Potency [5] | Potency [6] | outcome [7] | outcome [8] | outcome [9] | outcome [10]

Fc1ccccc1
inactive: Potency [1] | outcome [2] | outcome [3] | outcome [4] | Potency [5] | Potency [6] | outcome [7] | outcome [8] | outcome [9] | outcome [10]

CCO
inactive: Potency [1] | outcome [2] | outcome [3] | outcome [4] | Potency [5] | Potency [6] | outcome [7] | outcome [8] | outcome [9] | outcome [10]

CCCCCCC1(C)CCC(=O)O1 (stereo not given)
inactive: Potency [1] | outcome [2] | outcome [3] | outcome [4] | Potency [5] | Potency [6] | outcome [7] | outcome [8] | outcome [9] | outcome [10]

CC1(C)CC(OC(=O)CCCCCCCCC(=O)OC2CC(C)(C)NC(C)(C)C2)CC(C)(C)N1
inactive: activation [1] -0.324% [at 19 µM] | cAMP activity change [2] -0.26% [at 18.9 µM] | activity change, negative = inhibition [3] -9.89% [at 19 µM] | activity change, negative = cytotoxicity [4] -0.743% [at 19 µM] | activation [5] 0.194% [at 19 µM] | activity change, negative = inhibition [6] 5.15% [at 18.9 µM] | activity change, negative = cytotoxicity [7] -13.3% [at 18.9 µM] | activity change, negative = cytotoxicity [8] 0.742% [at 19 µM] | viability change, negative = cytotoxic [9] -1.01% [at 15.8 µM] | activity change, negative = cytotoxicity [10] 11.9% [at 15.8 µM]

c1ccc(-c2nn[nH]n2)cc1
inactive: Potency [1] | outcome [2] | outcome [3] | outcome [4] | Potency [5] | Potency [6] | outcome [7] | outcome [8] | outcome [9] | outcome [10]

CC(=O)OC1CCCCC1C(C)(C)C (stereo not given)
inactive: Potency [1] | outcome [2] | outcome [3] | outcome [4] | Potency [5] | Potency [6] | outcome [7] | outcome [8] | outcome [9] | outcome [10]

Nc1nnnn1-c1ccccc1
inactive: Potency [1] | outcome [2] | outcome [3] | outcome [4] | Potency [5] | Potency [6] | outcome [7] | outcome [8] | outcome [9] | outcome [10]

CCCCCc1cccc(=O)o1
inactive: Potency [1] | outcome [2] | outcome [3] | outcome [4] | Potency [5] | Potency [6] | outcome [7] | outcome [8] | outcome [9] | outcome [10]

N#CCC(=O)NN
inactive: Potency [1] | outcome [2] | outcome [3] | outcome [4] | Potency [5] | Potency [6] | outcome [7] | outcome [8] | outcome [9] | outcome [10]

CC1CCc2c(N3CCC(O)CC3)c(F)cc3c(=O)c(C(=O)O)cn1c23 (stereo not given)
inactive: Potency [1] | outcome [2] | outcome [3] | outcome [4] | Potency [5] | Potency [6] | outcome [7] | outcome [8] | outcome [9] | outcome [10]
